# According to PubChem BioAssay AID1053143 (Broad Institute, 2014):
# Out of some 3,400 compounds screened, about 120 (3.5%) were called active. No rule for the calls is given here. These entries were drawn from the full list. Measured potencies and affinities stand elsewhere.
# Assay: viability loss in HepG2 hepatoma cells – cell-based, ATP luminescence, cherry-pick, activator set 2, cytotoxicity control, dose response (AID 1053143)
# Conditions: CellTiter-Glo ATP luminescence, 72 h; series mostly up to 26 µM
row,Compound,"activity change, negative = cytotoxicity"
1,Cc1cccc(C(=O)OCC(=O)c2c(C)[nH]c3ccccc23)c1O,inactive
2,Cc1cccc(NC(=O)c2c(O)c3ccccc3[nH]c2=O)c1,inactive
3,Nn1c(SCc2c(F)cccc2F)nnc1-c1ccccn1,inactive
4,O=C(Nc1ccc(NC(=O)c2cccs2)cc1Cl)c1ccco1,inactive
5,CCC(=O)Nc1ccc(NC(=O)c2ccco2)c(OC)c1,inactive
6,Cc1cccc(NC(=O)c2ccccn2)c1C,inactive
7,CC1(O)C(c2ccccc2)=Nc2ccccc21 (centres undefined),inactive
8,O=C(c1cc(COc2c(F)cccc2F)on1)N1C[C@H]2CC[C@H]1C2,inactive
9,Cc1ccc(-n2nc3ccc(N)cc3n2)cc1C,inactive
10,CC(C)c1ccc(-n2nc3ccc(N)cc3n2)cc1,inactive
11,CC(=O)c1ccc2c(c1)Cc1cc(C(C)=O)ccc1-2,inactive
12,CC1CCc2sc(C(=O)NC3CCCCC3)cc2C1 (centres undefined),inactive
13,Fc1ccccc1-c1ccc(/C=N/Nc2nc3ccccc3[nH]2)o1,inactive
14,C(=N\Nc1nc2ccccc2[nH]1)/c1ccc2c(c1)OCCO2,inactive
15,C=CCn1cc(/C=N/Nc2nc3ccccc3[nH]2)c2ccccc21,inactive
16,Cc1ccc(/C=N/Nc2nc3ccccc3[nH]2)s1,inactive
17,Cc1ccsc1/C=N/Nc1nc2ccccc2[nH]1,inactive
18,C(=N\Nc1nc2ccccc2[nH]1)/c1cccs1,inactive
19,C(=C\c1ccccc1)/C=N/Nc1nc2ccccc2[nH]1,inactive
20,Clc1nc2ccccc2cc1/C=N/Nc1nc2ccccc2[nH]1,inactive
21,O=C(COC(=O)CC1CCCC1)Nc1cc2c(cc1Cl)C(=O)c1ccccc1C2=O,inactive
22,O=C(O)CC1=C(Nc2ccccc2)C(=O)N(c2ccccc2)C1c1ccc(Br)cc1 (centres undefined),inactive

row,Compound,"activity change, negative = cytotoxicity"
1,COC(=O)C(C)N1C(=O)S/C(=C/c2cc(C)n(-c3ccccn3)c2C)C1=O (centres undefined),inactive
2,Cc1cccc(-n2ncc3c(NCCCO)ncnc32)c1,inactive
3,O=C(CCNC(=O)c1ccc(Br)cc1)Nc1ccc(S(=O)(=O)N2CCOCC2)cc1,inactive
4,C=CCc1c(C)nc2cc(-c3ccccc3)[nH]n2c1=O,inactive
5,Cc1ccc2oc(C(=O)N(C)Cc3ccon3)c(C)c2c1,inactive
6,C(/C=C/c1ccccn1)=C\c1ccccc1,inactive
7,COc1ccc2cc3cc(C(=O)N4CCCC(C)C4)oc3nc2c1 (centres undefined),inactive
8,Cn1c(NC(=O)c2ccccc2F)c(-c2cccs2)c(=O)c2ccccc21,inactive
9,COc1ccc(N=NC2=C(O)CC(C)(C)CC2=O)cc1,inactive
10,CCC(=O)Nc1ccc2nn(-c3ccc(F)cc3)nc2c1,inactive
11,CC(=O)Nc1cccc(-n2nnc(SCC(=O)c3ccccc3)n2)c1,inactive
12,Cc1cc2nn(-c3ccccc3)nc2cc1NC(=O)c1cccs1,inactive
13,CCC(=O)Nc1cc(C(=O)OCC(=O)c2ccccc2Cl)ccc1C,inactive
14,CCCC(=O)Nc1ccc2oc(-c3cccnc3)nc2c1,inactive
15,Cc1ccc(NC(=O)Nc2cccc(C)n2)cc1,-7.97% [at 6 µM] (inactive)
16,O=C(CC(=O)c1ccccc1)Nc1ccccc1,inactive
17,CC(=O)Nc1cccc(NC(=O)CCCC(=O)O)c1,inactive
18,O=C(Nc1cc(F)c(Br)cc1F)c1ccc(Cl)cc1,inactive
19,Cc1cnc(NC(=O)c2ccc3ncsc3c2)s1,inactive
20,NC(=O)Cc1c[nH]c2cccc(O)c12,inactive
21,CCn1c(O)c(C#N)c(C)cc1=O,inactive
22,c1csc(-c2nc(N3CCCCC3)no2)c1,inactive

row,Compound,"activity change, negative = cytotoxicity"
1,O=C(Nc1ccc(F)cc1F)c1csc(-c2cccs2)n1,inactive
2,Fc1cccc(CSc2ccc(-c3ccco3)nn2)c1,inactive
3,CC(SCc1ccccc1)C(=O)Nc1ccccc1 (centres undefined),inactive
4,COc1cccc(/C=C/c2ccc3cccc(O)c3n2)c1OC,inactive
5,COc1cccc(/C=C/c2ccccn2)c1O,inactive
6,COc1c(OC(C)=O)ccc(/C=C/c2ccc3cccc(OC)c3n2)c1[N+](=O)[O-],inactive
7,CCOC(=O)c1cc(OCC)c2c(ccc3ccccc32)n1,inactive
8,COc1ccc(-c2csc(NC(=O)CC(C)C)n2)cc1,inactive
9,COc1ccccc1N1CCN(/N=C\c2ccc(C)o2)CC1,inactive
10,COc1ccc(CCNC2CC(=O)N(CCc3ccccc3)C2=O)cc1OC (centres undefined),inactive
11,Clc1nc(Nc2ccccc2)nc(Nc2ccccc2)n1,inactive
12,COc1ccc2cc(-c3cccnc3)ncc2c1,inactive
13,O=[N+]([O-])c1ccc(Nc2nccc(Cl)n2)cc1,inactive
14,COc1ccc(Nc2nc(N)nc(CSc3nccn3C)n2)cc1,inactive
15,COc1ccc(Nc2ccc3ccccc3c2)cc1,inactive
16,COc1ccc(NC(=O)Nc2cc(C)ccn2)cc1,inactive
17,O=C(c1ccc(Cl)c([N+](=O)[O-])c1)N(Cc1ccc(Cl)cc1)C1CCS(=O)(=O)C1 (centres undefined),inactive
18,Cn1nnc(NC(=O)C(c2ccccc2)c2ccccc2)n1,inactive
19,O=C(CNC(=O)c1ccccc1)OCC(=O)N1N=C(c2ccc(Cl)cc2)CC1c1ccco1 (centres undefined),inactive
20,C#CCNC(=O)/C=C/c1ccc(OC)cc1,inactive
